Experimental data from PubChem BioAssay AID1159580 (chemical genetic matrix, 2015).
The campaign covered roughly 5,500 compounds. About 2,000 (36%) were called active. Not shown: some 18% with an inconclusive outcome. Cut-off read from the data, not from the text of the source: active = normalized growth mostly below about 0.91 (no sharp cut-off); inconclusive = no clear call, values can overlap the other calls; inactive = mostly above about 0.92. This is one part of the list.

Test: chemical genetic growth profiling, strain panel (AID 1159580);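 note: tested at 20 µM; growth read once vehicle control cultures reached saturation at 30 °C; 1 = growth at the plate median or of vehicle wells; lower values mean less growth of the strain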
Conditions: S. cerevisiae deletion strains, growth OD
[1] = locus YAR019C, strain CDC15, active compounds read low
[2] = locus YBL105C, strain PKC1, active compounds read low
[3] = locus YBR135W, strain CKS1, active compounds read low
[4] = locus YBR136W, strain MEC1, active compounds read low
[5] = locus YBR160W, strain CDC28, active compounds read low
[6] = locus YDL017W, strain CDC7, active compounds read low
[7] = locus YDL028C, strain MPS1, active compounds read low
[8] = locus YDL101C, strain DUN1, active compounds read low
[9] = locus YDL108W, strain KIN28, active compounds read low
[10] = locus YDL132W, strain cdc53, active compounds read low
[11] = locus YDL214C, strain PRR2, active compounds read low
[12] = locus YDR052C, strain DBF4, active compounds read low
[13] = locus YDR054C, strain cdc34, active compounds read low
[14] = locus YDR226W, strain ADK1, active compounds read low
[15] = locus YDR477W, strain SNF1, active compounds read low
[16] = locus YER123W, strain YCK3, active compounds read low
[17] = locus YER133W, strain GLC7, active compounds read low
[18] = locus YFL009W, strain cdc4, active compounds read low
[19] = locus YFL029C, strain CAK1, active compounds read low
[20] = locus YFR003C, strain YPI1, active compounds read low
[21] = locus YFR019W, strain FAB1, active compounds read low
[22] = locus YFR028C, strain CDC14, active compounds read low
[23] = locus YGR040W, strain KSS1, active compounds read low
[24] = locus YGR052W, strain FMP48, active compounds read low
[25] = locus YGR092W, strain DBF2, active compounds read low
[26] = locus YHR030C, strain SLT2, active compounds read low
[27] = locus YHR079C, strain IRE1, active compounds read low
[28] = locus YHR082C, strain KSP1, active compounds read low
[29] = locus YHR205W, strain SCH9, active compounds read low
[30] = locus YIL147C, strain SLN1, active compounds read low
[31] = locus YJL095W, strain BCK1, active compounds read low
[32] = locus YJL128C, strain PBS2, active compounds read low
[33] = locus YJL157C, strain FAR1, active compounds read low
[34] = locus YJR016C, strain ILV3, active compounds read low
[35] = locus YJR066W, strain TOR1 (second series), active compounds read low
[36] = locus YJR066W, strain TOR1, active compounds read low
[37] = locus YKL048C, strain ELM1, active compounds read low
[38] = locus YKL067W, strain YNK1, active compounds read low
[39] = locus YKL101W, strain HSL1, active compounds read low
[40] = locus YKL193C, strain SDS22, active compounds read low
[41] = locus YKL203C, strain TOR2, active compounds read low
[42] = locus YLR113W, strain HOG1, active compounds read low
[43] = locus YLR133W, strain CKI1, active compounds read low
[44] = locus YLR403W, strain SFP1, active compounds read low
[45] = locus YML070W, strain DAK1, active compounds read low
[46] = locus YMR001C, strain CDC5, active compounds read low
[47] = locus YMR205C, strain PFK2 (second series), active compounds read low
[48] = locus YMR277W, strain FCP1, active compounds read low
[49] = locus YNL006W, strain LST8, active compounds read low
[50] = locus YNL020C, strain ARK1, active compounds read low
[51] = locus YNL161W, strain CBK1, active compounds read low
[52] = locus YNL183C, strain NPR1, active compounds read low
[53] = locus YNL207W, strain RIO2, active compounds read low
[54] = locus YNL222W, strain SSU72, active compounds read low
[55] = locus YNL307C, strain MCK1 (second series), active compounds read low
[56] = locus YOL078W, strain AVO1, active compounds read low
[57] = locus YOL136C, strain PFK27, active compounds read low
[58] = locus YOR061W, strain CKA2, active compounds read low
[59] = locus YOR119C, strain RIO1, active compounds read low
[60] = locus YOR231W, strain MKK1, active compounds read low
[61] = locus YOR329C, strain SCD5, active compounds read low
[62] = locus YPL031C, strain PHO85, active compounds read low
[63] = locus YPL153C, strain RAD53, active compounds read low
[64] = locus YPL204W, strain HRR25, active compounds read low
[65] = locus YPL209C, strain IPL1, active compounds read low
[66] = locus YPL256C, strain CLN2, active compounds read low
[67] = locus YPR025C, strain CCL1, active compounds read low
[68] = locus YPR106W, strain ISR1, active compounds read low
[69] = locus YPR111W, strain DBF20, active compounds read low
[70] = strain NNK1, active compounds read low
[71] = strain TSCII, active compounds read low

Measured: normalized growth

CC(=O)c1ccc(Cl)c(N=Cc2cc(Br)cc(Br)c2O)c1
active: [1] 0.107 | [2] 0.0938 | [3] 0.0994 | [4] 0.112 | [5] 0.127 | [6] 0.104 | [7] 0.12 | [8] 0.118 | [9] 0.127 | [10] 0.402 | [11] 0.106 | [12] 0.303 | [13] 0.166 | [14] 0.621 | [15] 0.109 | [16] 0.115 | [17] 0.105 | [18] 0.0929 | [19] 0.0974 | [20] 0.0995 | [21] 0.0995 | [22] 0.102 | [23] 0.103 | [24] 0.128 | [25] 0.102 | [26] 0.141 | [27] 0.124 | [28] 0.134 | [29] 0.00344 | [30] 0.104 | [31] 0.141 | [32] 0.0977 | [33] 0.0879 | [34] 0.0892 | [35] 0.091 | [36] 0.12 | [37] 0.114 | [38] 0.0955 | [39] 0.112 | [40] 0.0908 | [41] 0.113 | [42] 0.161 | [43] 0.0941 | [44] -0.00302 | [45] 0.099 | [46] 0.0969 | [47] 0.0844 | [48] 0.0941 | [49] 0.0893 | [50] 0.103 | [51] 0.0859 | [52] 0.119 | [53] 0.0975 | [54] 0.0926 | [55] 0.103 | [56] 0.0827 | [57] 0.102 | [58] 0.0946 | [59] 0.102 | [60] 0.119 | [61] 0.0861 | [62] 0.105 | [63] 0.0925 | [64] 0.0963 | [65] 0.0856 | [66] 0.144 | [67] 0.0958 | [68] 0.0925 | [69] 0.106 | [70] 0.102 | [71] 0.102

Cc1c(C)c(C)c(C(=O)c2ccc(N=Cc3cc(Cl)cc(Cl)c3O)cc2)c(C)c1C
inactive: [1] 0.929 | [2] 0.934 | [3] 0.94 | [4] 0.925 | [5] 0.944 | [6] 0.926 | [7] 0.941 | [8] 0.949 | [9] 0.944 | [10] 0.926 | [13] 0.918 | [14] 0.923 | [18] 0.922 | [19] 0.932 | [20] 0.922 | [22] 0.941 | [24] 0.605 | [28] 0.631 | [30] 0.926 | [32] 0.927 | [34] 0.944 | [39] 0.735 | [40] 0.93 | [46] 0.938 | [48] 0.929 | [49] 0.938 | [51] 0.925 | [52] 0.655 | [53] 0.937 | [54] 0.94 | [56] 0.94 | [61] 0.921 | [65] 0.925 | [67] 0.937 | [68] 0.938 | [69] 0.941 | [70] 0.939 | [71] 0.925
active: [11] 0.681 | [12] 0.904 | [15] 0.573 | [16] 0.464 | [17] 0.527 | [21] 0.625 | [23] 0.63 | [25] 0.239 | [26] 0.262 | [27] 0.338 | [29] 0.509 | [31] 0.233 | [33] 0.503 | [35] 0.6 | [36] 0.458 | [37] 0.55 | [38] 0.663 | [41] 0.662 | [42] 0.585 | [43] 0.523 | [44] 0.459 | [45] 0.502 | [47] 0.645 | [50] 0.469 | [55] 0.503 | [57] 0.382 | [58] 0.493 | [59] 0.663 | [60] 0.446 | [62] 0.583 | [63] 0.504 | [64] 0.483 | [66] 0.403

CC(=O)c1ccc(Cl)c(N=Cc2cc(Cl)cc(Cl)c2O)c1
active: [11] 0.303 | [15] 0.289 | [16] 0.151 | [17] 0.354 | [21] 0.222 | [23] 0.339 | [24] 0.253 | [25] 0.139 | [26] 0.159 | [27] 0.148 | [28] 0.227 | [29] 0.199 | [31] 0.139 | [33] 0.23 | [35] 0.341 | [36] 0.175 | [37] 0.441 | [38] 0.227 | [39] 0.308 | [41] 0.399 | [42] 0.192 | [43] 0.274 | [44] 0.186 | [45] 0.184 | [47] 0.304 | [50] 0.247 | [52] 0.246 | [55] 0.209 | [57] 0.197 | [58] 0.198 | [59] 0.32 | [60] 0.123 | [62] 0.269 | [63] 0.197 | [64] 0.247 | [66] 0.197
inactive: [1] 0.94 | [2] 0.948 | [3] 0.953 | [4] 0.941 | [5] 0.937 | [6] 0.944 | [7] 0.91 | [8] 0.932 | [9] 0.935 | [10] 0.958 | [12] 0.963 | [14] 0.948 | [18] 0.928 | [19] 0.934 | [20] 0.933 | [22] 0.939 | [30] 0.926 | [32] 0.9 | [34] 0.967 | [40] 0.941 | [46] 0.936 | [48] 0.92 | [49] 0.947 | [51] 0.955 | [53] 0.947 | [54] 0.923 | [56] 0.926 | [61] 0.953 | [65] 0.95 | [67] 0.959 | [68] 0.952 | [69] 0.931 | [70] 0.948 | [71] 0.905
